Screening results (PubChem)
NIH3T3 tox: Cytotoxic Profiling in NIH 3T3 Cell Line of Diverse Libraries Using Quantitative High-Throughput Screening. AID 1345082, 2018. Potency, µM (titrated, usually from 96.7 µM), for inactives: top-dose activity change, negative = cytotoxicity, hits mostly inhibitors. NIH 3T3 viability, CellTiter-Glo ATP luminescence, 48-72 h. actives 4.3% (n = 94,000); further: nearly all actives have a fitted effect of over 55% in size
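NIH 3T3 cells at 400 cells/well received 23 nL of compound by pintool and were incubated 48 or 72 h at 37 °C. Viability was read as ATP-coupled CellTiter-Glo luminescence.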
HEK cytotox: Cytotoxic Profiling in HEK 293 Cell Line of Diverse Libraries Using Quantitative High-Throughput Screening; AID 1345083, 2018; Potency, µM (top dose mostly 115 µM), without a hit: at the highest dose activity change, negative = cytotoxicity, usual class: inhibitors; HEK 293 viability, ATP luminescence (CellTiter-Glo), 48-72 h; actives 6.6% (n = 94,000); further: nearly all actives have a fitted effect of over 60% in size
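HEK 293 cells seeded at 250 cells/well were exposed to compound for 48 or 72 hr at 37 degree Celsius. Viability taken as ATP content by CellTiter-Glo luminescence.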
hNpr1 antagonist: Natriuretic polypeptide receptor (hNpr1) antagonism - Primary qHTS | HEK293 hNpr1 GloSensor cGMP, ANP-stimulated luminescence | Potency, µM (series often up to 46.3 µM), inactives show at the highest dose activity change, negative = inhibition, actives largely listed as inhibitors | actives 1.6% (n = 76,000) | AID 1347048, 2019; calls by dose curve; further: nearly all actives have a fitted effect of over 60% in size
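Compound pre-incubated 30 min at room temperature on GloSensor-loaded HEK293 cells stably carrying hNpr1 and the pGS-40F cGMP biosensor. Stimulation uses hNppA at 0.1 nM final; luminescence is taken at baseline and 20 min post-agonist.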
FLuc inh: Firefly luciferase inhibition profiling of diverse chemical library using quantitative high-throughput screening | Luciferin 4-monooxygenase (Photinus pyralis), P08659 | purified P. pyralis luciferase, luminescence, biochemical | Potency, µM (doses to about 115 µM), actives largely listed as inhibitors | actives 2.5% (n = 76,000) | AID 1347043, 2019; further: nearly all actives have a fitted effect of over 65% in size
Target sequence (P08659 whole entry, looked up): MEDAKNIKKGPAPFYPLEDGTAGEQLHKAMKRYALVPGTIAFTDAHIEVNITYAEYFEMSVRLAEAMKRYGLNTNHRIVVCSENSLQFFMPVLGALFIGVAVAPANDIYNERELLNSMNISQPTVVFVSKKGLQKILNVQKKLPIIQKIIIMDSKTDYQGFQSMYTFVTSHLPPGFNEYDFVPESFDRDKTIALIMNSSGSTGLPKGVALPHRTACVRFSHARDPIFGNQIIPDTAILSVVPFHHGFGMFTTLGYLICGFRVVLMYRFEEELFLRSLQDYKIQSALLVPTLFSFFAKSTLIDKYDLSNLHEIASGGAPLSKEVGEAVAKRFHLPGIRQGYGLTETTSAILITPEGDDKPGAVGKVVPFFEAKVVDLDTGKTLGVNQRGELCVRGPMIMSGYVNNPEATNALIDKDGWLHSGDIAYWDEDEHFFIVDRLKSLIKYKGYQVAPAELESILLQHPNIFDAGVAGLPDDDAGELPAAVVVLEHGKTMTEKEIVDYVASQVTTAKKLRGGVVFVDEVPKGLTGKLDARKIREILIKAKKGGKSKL
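Purified P. pyralis luciferase (10nM final) in 50mM Tris acetate pH 7.5, 10mM Mg acetate, 0.01% Tween-20, 0.05% BSA with 10uM D-luciferin and 10uM ATP. Compounds titrated qHTS. Luminescence imaged on CCD.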
Active calls of the source: *; ! = a repeat was not active; [ ] = dose if it differs, or a comment. A selection: hits, their analogues and other compounds. The true share with any hit is near 11%. Unless noted, the call rests on the fitted dose curve; in most records, active means well fitted curve in the direction sought with a large enough effect; inconclusive means small, poorly fitted or top-dose-only effect, or another doubt; inactive means no such curve, though single readings can be large; an effect the other way counts as inactive or inconclusive. On the % scale 0 is the no-effect control and ±100 the full control effect; potency means the concentration at half of the fitted maximal effect.

O=C1CCN(C(=O)C2CCCC2)CCCC(c2nc(-c3ccccc3)no2)CCN1 (stereo not given) was read as NIH3T3 tox 4.3%, HEK cytotox inconclusive, hNpr1 antagonist -4.7% and FLuc inh inactive.
`Cn1ccnc1C(=O)N1CCC(Oc2cccc(F)c2)C1` (stereo not given) gave NIH3T3 tox -6.6%, HEK cytotox -20.7%, hNpr1 antagonist 1.7% and FLuc inh inactive.
`COc1ccc(CNC(=O)C2CCN(c3nccc(Nc4ccccc4Cl)n3)CC2)cc1` gave NIH3T3 tox 35.5µM* and HEK cytotox 25.1µM*.
`CC1CCN(CC2CCCCCN2C(=O)c2ccnn2C)CC1` (stereo not given) gave NIH3T3 tox -9.7% and HEK cytotox inactive.
`O=C(NC1CC1)C1CCCCN1Cc1ccc(-c2cccs2)cc1` (stereo not given) gave NIH3T3 tox inconclusive and HEK cytotox 44.7µM*.
`COc1ccc(CNC(=O)C2CCCN2Cc2ccc(-c3cccc(OC)c3)cc2)cc1` (stereo not given) gave NIH3T3 tox 39.8µM* and HEK cytotox 31.6µM*.
Screening O=c1cc(N2CCOCC2)oc2c(NC3CCOCC3)nccc12 returned NIH3T3 tox 31.6µM*, HEK cytotox -23.8%[172 µM], hNpr1 antagonist 0.8%[70.6 µM] and FLuc inh inactive.
Cc1noc(C2CC3(CCN(C(=O)c4cccn4C)CC3)CN2C)n1 (stereo not given) was read as NIH3T3 tox -9.5%, HEK cytotox -21.5%, hNpr1 antagonist 1.7% and FLuc inh inactive.
CC1CCCC(C)N1C(=O)c1ccc2nc(-c3ccncc3)oc2c1 (stereo not given) was read as NIH3T3 tox -28.8%[138 µM] and HEK cytotox 70.8µM*.
CCCC1c2nccn2CCCN1C(=O)c1ccoc1C (stereo not given) was read as NIH3T3 tox inactive, HEK cytotox inactive, hNpr1 antagonist -3.7% and FLuc inh inactive.
C[S+](=O)([O-])c1ccc(-c2cc3c(cn2)CN(Cc2ccccc2)CCN3)cc1 was read as NIH3T3 tox inconclusive, HEK cytotox inconclusive, hNpr1 antagonist -3.4%[70.6 µM] and FLuc inh inconclusive.
Cc1ccc(C(=O)NC2CCN(c3cc(-c4ccc(F)cc4)[nH]n3)C2)cc1 (stereo not given) was read as NIH3T3 tox inconclusive, HEK cytotox inconclusive, hNpr1 antagonist -14.6% and FLuc inh inactive.
`COc1ccc(-c2cnc3n[nH]c(-c4sccc4C)c3n2)cc1OC` gave NIH3T3 tox inconclusive, HEK cytotox 63.1µM*, hNpr1 antagonist -9.0%[70.6 µM] and FLuc inh inactive.
`Cc1cn2nc(C(=O)N3CCC(NC(=O)c4ccc[nH]4)CC3)cc2c(=O)[nH]1` gave NIH3T3 tox -28.5%, HEK cytotox -3.7%, hNpr1 antagonist 14.1% and FLuc inh inactive.
Screening COc1cccc(CCn2ccnc2-c2cc3n(n2)CCCNC3)c1OC returned NIH3T3 tox -30.8%, HEK cytotox -13.0%, hNpr1 antagonist -3.1% and FLuc inh inactive.
`COc1cccc(N2CCN(C(=O)c3noc(-c4ccc(C)cc4)n3)CC2)c1` gave NIH3T3 tox -19.9%, HEK cytotox inconclusive, hNpr1 antagonist -7.7% and FLuc inh 20µM*.
`Cc1ccc(OCC(=O)N2CCC(Cc3n[nH]c(C)n3)CC2)cc1` gave NIH3T3 tox -1.7%, HEK cytotox -15.5%, hNpr1 antagonist -2.7% and FLuc inh inactive.
For O=C(NCc1ccc(F)c(F)c1)c1ccc2nnc(Cc3ccc(Cl)cc3)n2c1 the results were NIH3T3 tox 35.5µM* and HEK cytotox inconclusive.
Screening O=C1CC2(CCN(Cc3cccs3)CC2)Oc2cc(Cl)ccc21 returned NIH3T3 tox inconclusive, HEK cytotox inconclusive, hNpr1 antagonist -0.1% and FLuc inh 15.8µM*!.
O=C(c1ccc2oc(-c3ccncc3)nc2c1)N1CCCCC1 was read as NIH3T3 tox inconclusive and HEK cytotox 39.8µM*.
`Cn1cc(-c2cnc3[nH]cc(CC(=O)Nc4cccc(OC(F)(F)F)c4)c3c2)cn1` gave NIH3T3 tox inconclusive, HEK cytotox inconclusive, hNpr1 antagonist inconclusive and FLuc inh inactive.
For COC[C@@H]1CN(C(=O)c2ccccc2OC)C[C@H]1c1ccccn1 the results were NIH3T3 tox -10.2%, HEK cytotox -17.2%, hNpr1 antagonist -0.4% and FLuc inh inactive.
For COCCNC(=O)C1CCCN1c1nccc(Nc2ccc(C)cc2)n1 (stereo not given) the results were NIH3T3 tox -30.6% and HEK cytotox inconclusive.
Screening COc1ccc(-c2cc3c(=O)n(CCNC(=O)c4cc(Cl)ccc4F)ccn3n2)cc1 returned NIH3T3 tox -19.0%, HEK cytotox 79.4µM*, hNpr1 antagonist -19.8% and FLuc inh inconclusive.
For Cc1cccc(NC(=O)N2CCc3nnc(C4CC4)n3CC2)c1 the results were NIH3T3 tox inactive, HEK cytotox 2.4%, hNpr1 antagonist -1.0% and FLuc inh inactive.
COc1ccc(-c2ccc(NC(=O)c3ccc(F)cc3)cc2)nn1 was read as NIH3T3 tox 3.8%[138 µM] and HEK cytotox 1.7%[172 µM].
Screening CCc1nc2c(c(-c3ccc(Cl)cc3)n1)CN(Cc1ccccn1)CC2 returned NIH3T3 tox -19.8%, HEK cytotox 0.0%, hNpr1 antagonist 2.2% and FLuc inh inactive.
`Cc1cccc(-c2ncc(CN(CCN3CCOCC3)Cc3ccco3)cn2)c1` gave NIH3T3 tox -23.1%, HEK cytotox inconclusive, hNpr1 antagonist 5.1% and FLuc inh inactive.
Cc1ccc(-c2cn3c(n2)CO[C@@H](CNC(=O)NCc2ccccc2)C3)cc1 was read as NIH3T3 tox -16.7%[138 µM], HEK cytotox inconclusive, hNpr1 antagonist 0.1%[70.6 µM] and FLuc inh 70.8µM*.
`Cc1ccc([S+](=O)([O-])NC2CCN(c3ccc4nnc(-c5ccccc5)n4n3)CC2)cc1` gave NIH3T3 tox inconclusive and HEK cytotox 39.8µM*.
`CSc1ccc(-c2cccc(CN3CCC(N[S+](=O)([O-])c4ccc(C)cc4)CC3)c2)cc1` gave NIH3T3 tox 14.1µM* and HEK cytotox 20µM*.
For O=C(NCc1ccc(Cl)cc1)c1ccc2nnc(-c3ccc(Cl)cc3Cl)n2c1 the results were NIH3T3 tox 31.6µM* and HEK cytotox inconclusive.
